High-throughput results deposited in PubChem by Paczesny and Yang Labs, IUPUI and University of Michigan.
This excerpt belongs to a sample that is enriched for hits.
ST2 inh – blocks human ST2 binding to IL-33; 78,000 tested, 2.3% active; inhibition, % for hits at 17 µM; AlphaLISA ST2-Fc/biotin-IL-33 interaction, 1 h; in the data active means inhibition above about 30%
Target sequence (Q01638 whole entry, looked up): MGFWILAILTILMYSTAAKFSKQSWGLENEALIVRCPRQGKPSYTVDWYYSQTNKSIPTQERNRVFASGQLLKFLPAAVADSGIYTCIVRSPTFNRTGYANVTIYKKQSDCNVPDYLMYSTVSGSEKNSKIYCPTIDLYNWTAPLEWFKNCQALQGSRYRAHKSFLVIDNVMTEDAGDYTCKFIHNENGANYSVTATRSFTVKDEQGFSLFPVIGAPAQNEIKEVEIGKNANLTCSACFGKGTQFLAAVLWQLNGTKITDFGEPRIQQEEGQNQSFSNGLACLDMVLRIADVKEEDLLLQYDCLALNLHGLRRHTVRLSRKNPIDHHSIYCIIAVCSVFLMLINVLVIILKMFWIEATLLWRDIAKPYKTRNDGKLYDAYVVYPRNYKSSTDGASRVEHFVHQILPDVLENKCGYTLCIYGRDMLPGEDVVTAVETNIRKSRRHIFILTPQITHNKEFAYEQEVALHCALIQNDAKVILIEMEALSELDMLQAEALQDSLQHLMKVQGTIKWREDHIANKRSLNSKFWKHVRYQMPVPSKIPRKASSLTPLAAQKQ
Each line names hits and unclear results; the compound was inactive in the other large screens.

Cc1ccc(N2CN=C3SCC(=O)N3C2)cc1Cl	none
CC(C)CNC(=O)c1cc2c(=O)n3ccccc3nc2n1C	none
CCOc1ccc(-c2nc(SCC(=O)Nc3ccc4c(c3)OCCO4)n3[nH]c(=O)cc3n2)cc1	none
Cc1nn(-c2ccccn2)c2c1C(=O)/C(=C\Nc1ccccc1Cl)CC2	ST2 inh 31%
NC(=O)CC[C@H](N)C(=O)O	none
COc1cc(S(=O)(=O)N2CCN(c3nc(C)cc(N4CCCC4)n3)CC2)c(C)cc1C	none
COc1ccc(Cl)cc1NC(=O)c1cc(-c2ccco2)on1	none
Cc1ccc(C2CC(c3cccs3)=NN2S(=O)(=O)c2ccc(C)cc2)cc1 (configuration not stated)	ST2 inh 33%
N[C@H](CCC(=O)NCS(=O)(=O)O)C(=O)O	ST2 inh 85%
CCOC(=O)C1C(=O)C=C(c2cccs2)CC1c1ccccc1OCC (configuration not stated)	none
O=c1/c(=C/c2ccco2)sc2n1CN(c1ccc([N+](=O)[O-])cc1)CN=2	none
NC(=O)c1ccnc(N2CCN(C/C=C/c3ccccc3)CC2)c1	none
COc1ccc(NC(=O)N2CC[C@H]3CC(=O)N(CCN4CCNC4=O)CC[C@H]3C2)cc1	ST2 inh 53%
CCOc1ccccc1NC(=O)CSc1nnc(Cc2cc(=O)[nH]c(=O)[nH]2)n1-c1ccccc1	none
COc1ccc(S(=O)(=O)N(CC(=O)NCc2ccco2)Cc2ccccc2)cc1	none
O=[N+]([O-])c1cccc(-c2nc(N3CCOCC3)c3ccccc3n2)c1	none
CC1(C)CC(=O)C2=C(C1)Nc1ccccc1N(C(=O)Cc1ccc(Cl)cc1)C2c1ccco1 (configuration not stated)	none
O=C(Nc1ccc(F)c(Cl)c1)c1cc2c(=O)n3ccccc3nc2s1	none
Cc1nc(SCc2ccc(Cl)cc2)nc2ccccc12	none
N#CC1=C(N)SC(N)=C(C#N)C1c1ccc(Cl)cc1Cl	none
COc1ccc(-c2nnc(/C=C/c3ccccc3)o2)cc1	none
Cc1ccc(O)c(N=Cc2cc(Cl)cc(Cl)c2O)c1	none
CCOc1ccc(C(=O)Nc2cc(-c3nc4ncccc4o3)ccc2C)cc1	none
Cc1ccccc1Nc1sc(C(=O)c2ccccc2)c(N)c1C#N	none
CCc1ccc(Nc2nc(N)nc(CSc3nc(C)cc(C)n3)n2)cc1	none
COc1ccc(-n2ccc3ccccc32)cc1	none
Cc1ccc(-n2c(=O)c3c(C)c(C)sc3n(CC(=O)NCc3ccco3)c2=O)cc1C	none
O=C(COc1ccc(Br)cc1)Nc1ccc(F)cc1	ST2 inh 39%
Cc1ccc(S(=O)(=O)N2CCc3ccccc32)cc1C(N)=O	none
N#Cc1c(-c2ccccc2)c(C#N)c2nc3ccccc3n2c1N	ST2 inh 32%
CCN(CC)c1ccc(C(Nc2ccccn2)c2ccc3cccnc3c2O)cc1 (configuration not stated)	ST2 inh 36%
CCC(OC)C(=O)NCc1ccc2[nH]c(-c3ccccc3F)c(C)c2c1 (configuration not stated)	none
O=C1c2ccccc2C(=O)N1CN(C(=O)c1ccccc1)c1ccc(F)cc1	ST2 inh 77%
O=[N+]([O-])c1cc2c(cc1CN1CCCCCC1)OCO2	none
COc1ccc(S(=O)(=O)N=C2C=C(C(C)C)C(=O)C=C2C)cc1	none
CC(C)c1ccc(Nc2nnc(Cc3ccccc3Cl)c(=O)[nH]2)cc1	none
Cc1ccc(CNC(=O)CN2C(=O)/C(=C/c3ccccc3F)Sc3ccccc32)cc1	none
Cc1ccc(N=Cc2cc(Br)cc(Cl)c2O)c(O)c1	none
Cc1ccc(-c2[nH]c3ccccc3c2C(C[N+](=O)[O-])c2ccco2)cc1 (configuration not stated)	none
Cc1cc(C)nc(NC(=O)CCCC(=O)O)c1	none
CCc1nc(C)c(C(=O)Nc2cnc3n2CCCC3)o1	none
Cn1cc(CN(Cc2ccc(CO)o2)C2CC2)cn1	none
CCCOc1ccc(-c2nc3s/c(=C\c4cc(OC)ccc4OC)c(=O)n3n2)cc1	none
Cc1c(C(=O)N2CCN(c3ncccn3)CC2)sc2nc3n(c(=O)c12)CCCCC3	none
Cc1nc2ccccc2c2c1C(=O)N(c1cccnc1Cl)C2=O	none
COc1cc(/C=C2\C=C(c3ccc(Cl)cc3)OC2=O)c([N+](=O)[O-])cc1OC	none
COc1ccc(CN[C@H]2[C@H](O)[C@@H](N(C)CCN(C)C)[C@@H]3OC[C@H]2O3)cc1	none
COc1cc(OC)c(C=Nc2ccc(O)cc2)cc1Br	ST2 inh 51%
COc1cc2c(cc1NC(=O)CN1C(=O)c3ccccc3C1=O)oc1ccccc12	none
Cc1ccc(C)c(NS(C)(=O)=O)c1	none
CCSC1=N/C(=C\c2ccc3c(c2)OCO3)C(=O)S1	ST2 inh 55%
Cc1ccc2oc(/C=C/c3nc4cc(C)ccc4o3)nc2c1	none
Cc1cc(CN(C)Cc2cc3cc4c(cc3[nH]c2=O)CCC4)no1	none
CCOc1ccc(S(=O)(=O)Nc2ccc(I)cc2)cc1	none
COc1ccc2nc([C@H]3CCN(C(=O)CCC(=O)O)C3)[nH]c2c1	none
Cc1ccn2cc(-c3ccc(I)cc3)nc2c1	none
Nc1ccc(/C=C/C2C=CC=CC2)cc1 (configuration not stated)	ST2 inh 47%
